In PubChem BioAssay (Tox21):
Inconclusive results are not listed. Calls of active or inactive are those of the source. The call rests on the fitted dose curve; in most records, active means well fitted curve in the direction sought with a large enough effect in the repeat runs; inconclusive means weak or mixed curves; inactive means no such curve, though single readings can be large; an effect the other way counts as inactive or inconclusive.

Key:
[1] = qHTS RealTime-Glo MT Cell Viability Assay in HepG2 cells - 40 hour (AID 1224870); further: nearly all actives have a fitted effect of over 50% in size
Procedure, shortened: (§1)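 Real-time viability: cells seeded at 600 per well together with NanoLuc and cell-permeant prosubstrate, compounds added after 5 h incubation. Luminescence tracked at 0, 8, 16, 24, 32 and 40 h of exposure.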

[2] = A CellTox Green Cytotoxicity Assay to monitor cytotoxicity in HEK293 cells - 40 hour (AID 1224871); further: nearly all actives have a fitted effect of over 45% in size
Procedure, shortened: (§2)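 Homogeneous no-lysis format: HEK293 cell suspension mixed with CellTox Green reagent, seeded, incubated 5 h at 37 C/5% CO2, then dosed by pintool with compound in DMSO.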

[3] = qHTS RealTime-Glo MT Cell Viability Assay in HEK293 cells - 16 hour (AID 1224872); further: top concentration of the series differs between compounds; nearly all actives have a fitted effect of over 50% in size
Procedure, shortened: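 HEK293 cells were seeded at 600 cells/well together with NanoLuc luciferase and cell-permeant prosubstrate, preincubated 5 h at 37 C/5% CO2, then given compound in DMSO by pintool. Luminescence from viable-cell prosubstrate reduction was read repeatedly over 40 h.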

[4] = qHTS RealTime-Glo MT Cell Viability Assay in HepG2 cells - 8 hour (AID 1224873); further: nearly all actives have a fitted effect of over 55% in size
Procedure, shortened: as §1

[5] = qHTS RealTime-Glo MT Cell Viability Assay in HEK293 cells - 40 hour (AID 1224874); settings: RealTime-Glo luminescence; max response: active compounds read low; further: nearly all actives have a fitted effect of over 50% in size
Procedure, shortened: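 Measured as luminescence from the same continuously cultured HEK293 wells at successive time points (0, 8, 16, 24, 32, 40 h) after compound addition. Reagent present from seeding; dosing at 5 h; incubation 37 C.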

[6] = A CellTox Green Cytotoxicity Assay to monitor cytotoxicity in HEK293 cells - 24 hour (AID 1224875); further: series mostly up to about 77 µM; nearly all actives have a fitted effect of over 45% in size
Procedure, shortened: as §2

[7] = A CellTox Green Cytotoxicity Assay to monitor cytotoxicity in HepG2 cells - 16 hour (AID 1224876); further: nearly all actives have a fitted effect of over 45% in size
Procedure, shortened: (§3)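 Fluorescent DNA-binding dye, 600 HepG2 cells/well, 5 h preincubation then compound in DMSO; same plates read at 0–40 h, 37 C.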

[8] = A CellTox Green Cytotoxicity Assay to monitor cytotoxicity in HepG2 cells - 24 hour (AID 1224878); further: nearly all actives have a fitted effect of over 45% in size
Procedure, shortened: as §3

[9] = A CellTox Green Cytotoxicity Assay to monitor cytotoxicity in HepG2 cells - 40 hour (AID 1224879); further: nearly all actives have a fitted effect of over 40% in size
Procedure, shortened: as §3

[10] = qHTS RealTime-Glo MT Cell Viability Assay in HepG2 cells - 32 hour (AID 1224877); further: nearly all actives have a fitted effect of over 55% in size
Procedure, shortened: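 HepG2 cells were seeded at 600 cells/well together with NanoLuc luciferase and a cell-permeant prosubstrate, preincubated 5 h at 37 C/5% CO2, then pin-dosed with compounds in DMSO. Nonlytic luminescence from viable cells was read at each time point.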
On the % scale 0 is the no-effect control and ±100 the full control effect.

CCCC(C)C(=O)O (stereo not given)
inactive: Potency [1] | Potency [2] | Potency [3] | outcome [4] | max response [5] -23.4% | Potency [6] | Potency [7] | Potency [8] | Potency [9]

C=CCn1c(=O)n([C@@H]2O[C@H](CO)[C@@H](O)[C@H]2O)c2nc(N)[nH]c(=O)c21
inactive: Potency [1] | Potency [2] | Potency [3] | outcome [4] | max response [5] 3.44% | Potency [6] | Potency [7] | Potency [10] | Potency [9]

Cc1nc(-c2ccc(OCC(C)C)c(C#N)c2)sc1C(=O)O
inactive: Potency [1] | Potency [2] | Potency [3] | outcome [4] | max response [5] -0.381% | Potency [6] | Potency [7] | Potency [10] | Potency [9]

Cc1c(F)cc2c(=O)c(C(=O)O)cn3c2c1CCC3C (stereo not given)
inactive: Potency [1] | Potency [2] | Potency [3] | outcome [4] | max response [5] -0.802% | Potency [6] | Potency [7] | Potency [8] | Potency [9]

O=C(O)CCNC(=O)c1ccc(N=Nc2ccc(O)c(C(=O)O)c2)cc1
inactive: Potency [1] | Potency [2] | Potency [3] | outcome [4] | max response [5] -0.519% | Potency [6] | Potency [7] | Potency [10] | Potency [8] | Potency [9]

COc1cc(O)cc(O)c1
inactive: Potency [1] | Potency [2] | Potency [3] | outcome [4] | max response [5] 2.03% | Potency [6] | Potency [7] | Potency [10] | Potency [9]

CC1=CCC2C(C1)C2(C)C (stereo not given)
inactive: Potency [1] | Potency [2] | Potency [3] | outcome [4] | max response [5] 1.81% | Potency [6] | Potency [7] | Potency [8] | Potency [9]

OCCCCCCO
inactive: Potency [1] | Potency [2] | Potency [3] | outcome [4] | max response [5] -17.6% | Potency [6] | Potency [7] | Potency [10] | Potency [8] | Potency [9]

NS(=O)(=O)c1cc(C2(O)NC(=O)c3ccccc32)ccc1Cl (stereo not given)
inactive: Potency [1] | Potency [2] | Potency [3] | outcome [4] | max response [5] 1% | Potency [6] | Potency [7] | Potency [10] | Potency [9]

CC12CCC(CC1=O)C2(C)C (stereo not given)
inactive: Potency [1] | Potency [2] | Potency [3] | outcome [4] | max response [5] -2.19% | Potency [6] | Potency [7] | Potency [10] | Potency [8] | Potency [9]

O=C1OC(=O)c2cc([N+](=O)[O-])ccc21
inactive: Potency [1] | Potency [2] | Potency [3] | outcome [4] | max response [5] 13% | Potency [6] | Potency [7] | Potency [10] | Potency [9]

CSc1ccc(C=O)cc1
inactive: Potency [1] | Potency [2] | Potency [3] | outcome [4] | max response [5] 0.555% | Potency [6] | Potency [7] | Potency [10] | Potency [8] | Potency [9]

CCN(CC)C(=O)c1ccc(O)c(OC)c1
inactive: Potency [1] | Potency [2] | Potency [3] | outcome [4] | max response [5] 1.73% | Potency [6] | Potency [7] | Potency [10] | Potency [9]

CN(C)CCOC(c1ccc(Cl)cc1)c1ccccn1 (stereo not given)
inactive: Potency [1] | Potency [2] | Potency [3] | outcome [4] | max response [5] 6.99% | Potency [6] | Potency [7] | Potency [8] | Potency [9]

COc1cc(C)cc(O)c1
inactive: Potency [1] | Potency [2] | Potency [3] | outcome [4] | max response [5] -14.5% | Potency [6] | Potency [7] | Potency [8] | Potency [9]

OCCN1C[C@H](O)[C@@H](O)[C@H](O)[C@H]1CO
inactive: Potency [1] | Potency [2] | Potency [3] | outcome [4] | max response [5] 3.53% | Potency [6] | Potency [7] | Potency [10] | Potency [9]

CCCCCCCCCCCl
inactive: Potency [1] | Potency [2] | Potency [3] | outcome [4] | max response [5] 6.94% | Potency [6] | Potency [7] | Potency [10] | Potency [8] | Potency [9]

O=Cc1ccccc1[N+](=O)[O-]
inactive: Potency [1] | Potency [2] | Potency [3] | outcome [4] | max response [5] -5.52% | Potency [6] | Potency [7] | Potency [10] | Potency [8] | Potency [9]

CC(=O)O[C@H](CC(=O)[O-])C[N+](C)(C)C
inactive: Potency [1] | Potency [2] | Potency [3] | outcome [4] | max response [5] 4.27% | Potency [6] | Potency [7] | Potency [10] | Potency [9]

COC(C(=O)O)c1ccccc1 (stereo not given)
inactive: Potency [1] | Potency [2] | Potency [3] | outcome [4] | max response [5] 2.29% | Potency [6] | Potency [7] | Potency [10] | Potency [9]

O=C(O)c1ccccc1-c1ccc(C(F)(F)F)cc1
inactive: Potency [1] | Potency [2] | Potency [3] | outcome [4] | max response [5] 7.22% | Potency [6] | Potency [7] | Potency [8] | Potency [9]
